From article PMC5515408, “Sequence-specific DNA binding by MYC/MAX to low-affinity non-E-box motifs” come the findings set out here.

Whole data set: some 5,000 sequences, median “log2 normalized fluorescence” near 0.089, cut for the highest 2% near 0.81. Only a selection was taken, and the highest values are over-represented in it overall.

Sequence of MYC (p64);MAX (p21), in MYC:MAX (P01106 16-454, chain 1 of 2): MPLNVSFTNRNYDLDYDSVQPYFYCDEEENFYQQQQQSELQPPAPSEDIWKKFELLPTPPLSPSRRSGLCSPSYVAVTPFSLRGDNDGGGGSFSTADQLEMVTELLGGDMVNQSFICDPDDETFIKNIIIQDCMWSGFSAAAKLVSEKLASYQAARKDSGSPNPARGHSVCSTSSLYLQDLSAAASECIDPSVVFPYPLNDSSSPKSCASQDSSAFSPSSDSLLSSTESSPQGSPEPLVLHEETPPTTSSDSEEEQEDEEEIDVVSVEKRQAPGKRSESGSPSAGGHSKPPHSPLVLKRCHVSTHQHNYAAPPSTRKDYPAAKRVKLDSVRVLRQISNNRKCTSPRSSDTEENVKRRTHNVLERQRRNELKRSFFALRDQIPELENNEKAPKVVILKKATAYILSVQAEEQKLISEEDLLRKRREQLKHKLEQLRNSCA
Sequence of MYC (p64);MAX (p21), in MYC:MAX (P61244 other isoform, or with tags, fused parts or gaps |, chain 2 of 2): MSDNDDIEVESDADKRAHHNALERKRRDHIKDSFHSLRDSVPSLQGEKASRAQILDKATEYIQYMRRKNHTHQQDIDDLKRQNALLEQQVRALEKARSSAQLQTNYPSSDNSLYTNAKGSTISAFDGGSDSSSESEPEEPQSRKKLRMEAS

This assay concerns the target MYC (p64);MAX (p21), in MYC:MAX (human;human, UniProt P01106-1;P61244-2 1-439;1-151, |). Kind of assay: protein-binding microarray (anti-MAX antibody); PBM: 15 mM Tris-HCl pH 7.5, 100 mM KCl, 0.075% NP40, 7.5 mM beta-mercaptoethanol, 375 ng/ul BSA, 8 ng/ul poly(dA-dT):(dA-dT), 550 ng complex, 60 min, room tempe; high values mean tight binding. The following applies: protein: recombinant;recombinant; tags: 6xHis;6xHis; copies: 1;1; label: 3' end of printed strand (linker) attached to glass slide; dsDNA, one strand shown. The method in brief:
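For each of ~5000 unique double-stranded 12-nt sequences, spotted in triplicate on a custom Agilent glass array, binding of His-tagged human MYC:MAX or MAX:MAX dimers is reported as log2 normalized fluorescence. The dimers (550 ng, E. coli-expressed) were incubated for 60 min at room temperature in Tris-KCl buffer, pH 7.5, with NP40, BSA and poly(dA-dT) competitor. Detection used anti-MAX and secondary antibodies with a 543 nm scan.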
For “CCGGCTGAAGAGGGGTATTAATAGCTAAGATTACTATATCGACG”, the binding signal is 0.288 log2 normalized fluorescence.

Consider “CCGGCAGACACGTCGTATTAATAGCTAAGATTACTATATCGACG”, for which the binding signal is 0.32 log2 normalized fluorescence.

As to “CCGGCTGAAGATGTGTATTAATAGCTAAGATTACTATATCGACG”, the binding signal is 0.0913 log2 normalized fluorescence.

In the case of “CCGGCTGACGGCAGGTATTAATAGCTAAGATTACTATATCGACG”, the binding signal is -0.00507 log2 normalized fluorescence.

“CCGGCTCTCACGTGGTCTTAATAGCTAAGATTACTATATCGACG”: the binding signal is 0.836 log2 normalized fluorescence.

Regarding “CCGGCTGACACGTGGCCTTAATAGCTAAGATTACTATATCGACG”, the binding signal is 0.897 log2 normalized fluorescence.

In the case of “CCGGCTGAATCTTGGTATTAATAGCTAAGATTACTATATCGACG”, the binding signal was -0.0321 log2 normalized fluorescence.

Turning to “CCGGCTAGCACGTGGTATTAATAGCTAAGATTACTATATCGACG”, the binding signal is 0.917 log2 normalized fluorescence.

For the sequence “CCGGCTGATACTTGGTTTTAATAGCTAAGATTACTATATCGACG”, the binding signal was 0.0375 log2 normalized fluorescence.

On to “CCGGCCTTCACGTGGTATTAATAGCTAAGATTACTATATCGACG”, for which the binding signal was 0.765 log2 normalized fluorescence.

Regarding “CCGGCTGACAAGTGGGATTAATAGCTAAGATTACTATATCGACG”, the binding signal was 0.302 log2 normalized fluorescence.

“CCGGCAGACACGTGATATTAATAGCTAAGATTACTATATCGACG”: the binding signal is 0.851 log2 normalized fluorescence.

“CCGGCTGACACGTGACATTAATAGCTAAGATTACTATATCGACG”: the binding signal was 0.756 log2 normalized fluorescence.

In the case of “CCGGCTGCCATGTGGGATTAATAGCTAAGATTACTATATCGACG”, the binding signal is 0.899 log2 normalized fluorescence.

As to “CCGGCTTTCACATGGTATTAATAGCTAAGATTACTATATCGACG”, the binding signal is 0.504 log2 normalized fluorescence.

Take “CCGGCTGTCACGTGGTATTAATAGCTAAGATTACTATATCGACG”: the binding signal is 0.706 log2 normalized fluorescence.

Turning to “CCGGCTGACAACTGGTTTTAATAGCTAAGATTACTATATCGACG”, the binding signal was 0.195 log2 normalized fluorescence.

With “CCGGCTGAGGTAATGTATTAATAGCTAAGATTACTATATCGACG”, the binding signal is 0.138 log2 normalized fluorescence.

With “CCGGCTGAAAGGCCGTATTAATAGCTAAGATTACTATATCGACG”, the binding signal was 0.17 log2 normalized fluorescence.

In the case of “CCGGCGGACAGGTGGGATTAATAGCTAAGATTACTATATCGACG”, the binding signal was 0.375 log2 normalized fluorescence.

On to “CCGGCTCACACGTCGTATTAATAGCTAAGATTACTATATCGACG”, for which the binding signal was 0.506 log2 normalized fluorescence.

Take “CCGGCAAATACGTGGTATTAATAGCTAAGATTACTATATCGACG”: the binding signal is 0.556 log2 normalized fluorescence.

Turning to “CCGGCTGACACGTGGAGTTAATAGCTAAGATTACTATATCGACG”, the binding signal was 0.923 log2 normalized fluorescence.

Regarding “CCGGCCCGCACGTGGTATTAATAGCTAAGATTACTATATCGACG”, the binding signal was 0.749 log2 normalized fluorescence.

On to “CCGGCTGAAACATCGTATTAATAGCTAAGATTACTATATCGACG”, for which the binding signal was 0.226 log2 normalized fluorescence.

With “CCGGCTGAGCGATAGTATTAATAGCTAAGATTACTATATCGACG”, the binding signal is -0.0333 log2 normalized fluorescence.

As for “CCGGCCGACACCTGTTATTAATAGCTAAGATTACTATATCGACG”, the binding signal was 0.432 log2 normalized fluorescence.

In the case of “CCGGCGGACACGAGGTATTAATAGCTAAGATTACTATATCGACG”, the binding signal is 0.562 log2 normalized fluorescence.

With “CCGGCTGAGAGTACGTATTAATAGCTAAGATTACTATATCGACG”, the binding signal is 0.142 log2 normalized fluorescence.

As to “CCGGCTGATACGTGGTATTAATAGCTAAGATTACTATATCGACG”, the binding signal is 0.341 log2 normalized fluorescence.

With “CCGGCTGACCTTGAGTATTAATAGCTAAGATTACTATATCGACG”, the binding signal was 0.204 log2 normalized fluorescence.

On to “CCGGCGTTCACGTGGTATTAATAGCTAAGATTACTATATCGACG”, for which the binding signal is 0.664 log2 normalized fluorescence.

As for “CCGGCTGATGAGGTGTATTAATAGCTAAGATTACTATATCGACG”, the binding signal was -0.000883 log2 normalized fluorescence.

Regarding “CCGGCAGACAAGTGCTATTAATAGCTAAGATTACTATATCGACG”, the binding signal was 0.353 log2 normalized fluorescence.

Turning to “CCGGCTGACACGTGCTTTTAATAGCTAAGATTACTATATCGACG”, the binding signal was 0.771 log2 normalized fluorescence.

As to “CCGGCTGACACGATATATTAATAGCTAAGATTACTATATCGACG”, the binding signal is 0.408 log2 normalized fluorescence.

On to “CCGGCTGACACGTGATGTTAATAGCTAAGATTACTATATCGACG”, for which the binding signal is 0.851 log2 normalized fluorescence.

With “CCGGCTGGGGCGTGGTATTAATAGCTAAGATTACTATATCGACG”, the binding signal is 0.471 log2 normalized fluorescence.

“CCGGCTGACACGCGGTATTAATAGCTAAGATTACTATATCGACG”: the binding signal is 0.487 log2 normalized fluorescence.

As for “CCGGCAGACACGTGGTGTTAATAGCTAAGATTACTATATCGACG”, the binding signal was 0.826 log2 normalized fluorescence.

In the case of “CCGGCTTACACGTGGTCTTAATAGCTAAGATTACTATATCGACG”, the binding signal is 0.679 log2 normalized fluorescence.

On to “CCGGCAAGTTTAAGCCGTTAATAGCTAAGATTACTATATCGACG”, for which the binding signal was 0.00903 log2 normalized fluorescence.

Consider “CCGGCTGAGGCAAGGTATTAATAGCTAAGATTACTATATCGACG”, for which the binding signal is 0.281 log2 normalized fluorescence.

With “CCGGCTTACACGTGGTGTTAATAGCTAAGATTACTATATCGACG”, the binding signal is 0.827 log2 normalized fluorescence.

For the sequence “CCGGCTGACCACCCGTATTAATAGCTAAGATTACTATATCGACG”, the binding signal is 0.348 log2 normalized fluorescence.

On to “CCGGCTGAACCTCAGTATTAATAGCTAAGATTACTATATCGACG”, for which the binding signal is 0.265 log2 normalized fluorescence.

In the case of “CCGGCTTTCACGTGGTATTAATAGCTAAGATTACTATATCGACG”, the binding signal was 0.847 log2 normalized fluorescence.

In the case of “CCGGCTAATACGTGGTGTTAATAGCTAAGATTACTATATCGACG”, the binding signal is 0.417 log2 normalized fluorescence.

On to “CCGGCAGACACGCGGTCTTAATAGCTAAGATTACTATATCGACG”, for which the binding signal is 0.8 log2 normalized fluorescence.

On to “CCGGCTTACAAGTGTTATTAATAGCTAAGATTACTATATCGACG”, for which the binding signal was 0.479 log2 normalized fluorescence.

Turning to “CCGGCTGAGTACCTGTATTAATAGCTAAGATTACTATATCGACG”, the binding signal was 0.076 log2 normalized fluorescence.

For “CCGGCTGACACGGCGTATTAATAGCTAAGATTACTATATCGACG”, the binding signal is 0.188 log2 normalized fluorescence.

With “CCGGCTGAACAAGGGTATTAATAGCTAAGATTACTATATCGACG”, the binding signal was 0.093 log2 normalized fluorescence.
